{"source": "PubChem BioAssay (NCI)", "test": "NCI Yeast Anticancer Drug Screen. Data for the mlh1 strain (AID 171);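 further: 0% = growth of vehicle-treated control cultures of the same strain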", "settings": "S. cerevisiae mlh1 strain growth inhibition, stronger effect = higher value", "description": "Growth inhibition of yeast strains with defined genetic alterations is measured as a screen for potential anti-cancer activity. Selected strains with alterations in DNA damage repair or cell cycle control were exposed to compounds and growth inhibition was measured relative to vehicle treated controls. The strain used in this assay is mlh1", "note": "About 79,000 compounds went through this panel and 15% of them were active in at least one assay; those are over-represented in the sample as a whole. A number with no mark means an inactive call. Activity calls are given as the source filed them. No stated cut-off is given here; in the data, active means growth inhibition above about 70%; inactive means the rest."}
{"smiles": "CCCCN(CCCC)C(=O)/C=C/c1ccccc1", "values": [{"measurement": "growth inhibition", "setting": "at 1.2 µM", "result": -9, "unit": "%"}, {"measurement": "growth inhibition", "setting": "at 3.7 µM", "result": -4, "unit": "%"}, {"measurement": "growth inhibition", "setting": "at 11.0 µM", "result": -5, "unit": "%"}, {"measurement": "growth inhibition", "setting": "at 33.0 µM", "result": 18, "unit": "%"}, {"measurement": "growth inhibition", "setting": "at 100.0 µM", "result": "85% (active)"}]}
{"smiles": "Brc1ccccc1-c1ncc(-c2ccccc2)o1", "values": [{"measurement": "growth inhibition", "setting": "at 1.2 µM", "result": -4, "unit": "%"}, {"measurement": "growth inhibition", "setting": "at 3.7 µM", "result": -13, "unit": "%"}, {"measurement": "growth inhibition", "setting": "at 11.0 µM", "result": 15, "unit": "%"}, {"measurement": "growth inhibition", "setting": "at 33.0 µM", "result": 47, "unit": "%"}, {"measurement": "growth inhibition", "setting": "at 100.0 µM", "result": 60, "unit": "%"}]}
{"smiles": "Nc1ccc(F)cc1S", "values": [{"measurement": "growth inhibition", "setting": "at 1.2 µM", "result": -20, "unit": "%"}, {"measurement": "growth inhibition", "setting": "at 3.7 µM", "result": -19, "unit": "%"}, {"measurement": "growth inhibition", "setting": "at 11.0 µM", "result": 2, "unit": "%"}, {"measurement": "growth inhibition", "setting": "at 33.0 µM", "result": "83% (active)"}, {"measurement": "growth inhibition", "setting": "at 100.0 µM", "result": "98% (active)"}]}
{"smiles": "O=C1C(Br)=C(c2ccccc2)O/C1=C/C(=O)c1ccc(Br)cc1", "values": [{"measurement": "growth inhibition", "setting": "at 1.2 µM", "result": -2, "unit": "%"}, {"measurement": "growth inhibition", "setting": "at 3.7 µM", "result": 1, "unit": "%"}, {"measurement": "growth inhibition", "setting": "at 11.0 µM", "result": 9, "unit": "%"}, {"measurement": "growth inhibition", "setting": "at 33.0 µM", "result": 20, "unit": "%"}, {"measurement": "growth inhibition", "setting": "at 100.0 µM", "result": "89% (active)"}]}
{"smiles": "O=[N+]([O-])c1ccc2c(c1)/C(=N/N=C1c3ccccc3Cc3ccccc31)c1cc([N+](=O)[O-])cc([N+](=O)[O-])c1-2", "values": [{"measurement": "growth inhibition", "setting": "at 1.2 µM", "result": 15, "unit": "%"}, {"measurement": "growth inhibition", "setting": "at 3.7 µM", "result": 50, "unit": "%"}, {"measurement": "growth inhibition", "setting": "at 11.0 µM", "result": "99% (active)"}, {"measurement": "growth inhibition", "setting": "at 33.0 µM", "result": "98% (active)"}, {"measurement": "growth inhibition", "setting": "at 100.0 µM", "result": "93% (active)"}]}
{"smiles": "Clc1ccc2c(c1)N(CCCN1CCCC13CCCCC3)c1ccccc1S2", "values": [{"measurement": "growth inhibition", "setting": "at 1.2 µM", "result": 0, "unit": "%"}, {"measurement": "growth inhibition", "setting": "at 3.7 µM", "result": 2, "unit": "%"}, {"measurement": "growth inhibition", "setting": "at 11.0 µM", "result": -4, "unit": "%"}, {"measurement": "growth inhibition", "setting": "at 33.0 µM", "result": -15, "unit": "%"}, {"measurement": "growth inhibition", "setting": "at 100.0 µM", "result": 8, "unit": "%"}]}
{"smiles": "CCOC(=N)c1ccc(O)c(OC)c1", "values": [{"measurement": "growth inhibition", "setting": "at 1.2 µM", "result": -2, "unit": "%"}, {"measurement": "growth inhibition", "setting": "at 3.7 µM", "result": -3, "unit": "%"}, {"measurement": "growth inhibition", "setting": "at 11.0 µM", "result": -2, "unit": "%"}, {"measurement": "growth inhibition", "setting": "at 33.0 µM", "result": 1, "unit": "%"}, {"measurement": "growth inhibition", "setting": "at 100.0 µM", "result": 1, "unit": "%"}]}
{"smiles": "COc1ccc(C(=O)c2ccccc2C(=O)c2ccccc2OC)cc1", "values": [{"measurement": "growth inhibition", "setting": "at 1.2 µM", "result": 1, "unit": "%"}, {"measurement": "growth inhibition", "setting": "at 3.7 µM", "result": -2, "unit": "%"}, {"measurement": "growth inhibition", "setting": "at 11.0 µM", "result": -1, "unit": "%"}, {"measurement": "growth inhibition", "setting": "at 33.0 µM", "result": 4, "unit": "%"}, {"measurement": "growth inhibition", "setting": "at 100.0 µM", "result": 15, "unit": "%"}]}
